The text below walks through data of PubChem BioAssay (NCATS).

Results filed as inconclusive are left out. Where a call stands in place of a potency, no number is given. Activity calls are given as the source filed them. Calls follow the shape of the dose curve; as a rule, active = well fitted cell-killing curve with a large enough effect; inconclusive = small, poorly fitted or top-dose-only effect; inactive = flat fitted curve, though single readings scatter.

This test can be described thus: Cell Viability - LYMP2-007 (AID 979).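 Also: cells exposed to compound for 24 h before reading; nearly all actives have a fitted effect of over 60% in size.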 To be noted: LYMP2-007 lymphoblastoid cell viability; series mostly up to 92.2 µM. The text has this: NIH Chemical Genomics Center [NCGC]
NIH Molecular Libraries Screening Centers Network [MLSCN]
National Institutes of Environmental Health Sciences [NIEHS]
National Toxicology Program [NTP]
We have developed a 1536-well cell-based assay for quantitative high throughput screening (qHTS) against a number of cell lines to determine in vitro cytotoxicity of small molecules. This particular assay uses a human lymphoblastoid cell line (LYMP2-007) purchased from Coriell Institute for Medical Research.
NCGC Assay Protocol Summary:
The CellTiter-Glo luminescent cell viability assay (Promega) is a homogeneous method to measure the number of viable cells in culture. The end point readout of this assay is based on quantitation of intracellular ATP, an indicator of metabolic activity, using the luciferase reaction. Luciferase catalyzes the oxidation of beetle Luciferin to oxyluciferin and light in the presence of ATP. The luminescent signal is proportional to amount of ATP present.
Using the CellTiter-Glo luminescent cell viability assay, the amount of cellular ATP was measured in the lymphoblastoid cell line with complete culture medium following compound treatment for 24 hours. The assay was performed in opaque white Kalypsys 1536-well plates. In the screen, tetraoctylammonium bromide was used as positive control. Library compounds were measured for their ability to cause acute toxicity in the cell line, as reflected by a decrease in intracellular ATP levels, in a concentration-dependent manner. […] AC50 values were determined from concentration-response data modeled with the standard Hill equation.
qHTS protocol for CellTiter Glo lymphoblastoid cellular assay
[Step] [Parameter] [Value] [Description]
1. Reagent; 5 uL; 2500 lymphoblastoid cells/well
2. Time; 5 hr; 37 C incubation
4. Controls; 23 nL; Tetraoctylammonium bromide 6.4pM to 92 uM
5. Time; 24 hr; 37 C incubation
6. Reagent; 5 uL; CellTiter Glo reagent
7. Time; 30 min; Room Temperature
8. Detection; Luminescence; Viewlux plate reader
Keywords: cell viability, cytotoxicity, lymphoblastoid cell line, luminescence, NTPHTS, NTPHTS_NCGC, NIEHS, DSSTox, MLSMR, MLSCN, NIH Roadmap, qHTS, NCGC
In the case of `Cc1ccc(C)o1`, the Potency entry was “inactive”.

As to `CC1CCCO1` (stereo not given), the Potency result was “inactive”.

`Nc1cccc(O)c1`: the Potency result was “inactive”.

Consider `OCCO`, for which the Potency result is “inactive”.

On to `[O-]/[N+](=N\O)c1ccccc1`, for which the Potency entry was “inactive”.

With `CCOC(=O)OCC`, the Potency result is “inactive”.

Regarding `CCNc1ccccc1`, the Potency result was “inactive”.

In the case of `CC(=O)CC(C)C`, the Potency result was “inactive”.

As for `CCCCCCC=O`, the Potency entry was “inactive”.

In the case of `Cc1ccc2ncccc2c1`, the Potency result is “inactive”.

Regarding `O=C(O)CN(CC(=O)O)CC(=O)O`, the Potency entry was “inactive”.

As to `Clc1ccc(Cl)c(Cl)c1Cl`, the Potency result was “inactive”.

As to `CC#N`, the Potency entry is “inactive”.

In the case of `Cc1ccccc1C#N`, the Potency result is “inactive”.

Regarding `C=CC(=O)OCCCC`, the Potency result was “inactive”.

Turning to `CC1(N)CCC(C(C)(C)N)CC1` (stereo not given), the Potency result is “inactive”.

With `O=C(O[C@@H](C(=O)O)[C@@H](OC(=O)c1ccccc1)C(=O)O)c1ccccc1`, the Potency result is “inactive”.

As for `O=[N+]([O-])c1ccccc1CCO`, the Potency entry was “inactive”.

In the case of `CC(N)CN` (stereo not given), the Potency result is “inactive”.

Regarding `CC(=O)OCCC(C)C`, the Potency entry is “inactive”.

For the compound `C=C(C)OC(C)=O`, the Potency result was “inactive”.

Regarding `Cc1cccc2cccnc12`, the Potency entry was “inactive”.

On to `Nc1cccc(C(F)(F)F)c1`, for which the Potency entry is “inactive”.

As to `Cc1ccccc1C(=O)O`, the Potency entry is “inactive”.

As to `CC/C(C)=N/O`, the Potency entry is “inactive”.

For the compound `C(=C/c1ccccc1)/c1ccccc1`, the Potency entry was “inactive”.

As to `Cc1ccc(C#N)cc1`, the Potency result is “inactive”.

`CN(C)CCCCl`: the Potency result was “inactive”.

For `O=[N+]([O-])c1cc(C(F)(F)F)ccc1Cl`, the Potency result was “inactive”.

For the compound `O=Cc1ccccc1Cl`, the Potency result is “inactive”.

Regarding `Nc1cccc(S(=O)(=O)O)c1`, the Potency entry is “inactive”.

As to `FB(F)F`, the Potency result was “inactive”.

As for `NC=O`, the Potency result was “inactive”.

As for `C=C(C)C(N)=O`, the Potency result was “inactive”.

`CC(C)N=C=NC(C)C`: the Potency entry was “inactive”.

As to `Cc1ccc(Br)cc1`, the Potency entry is “inactive”.

On to `O=C(O)CCSSCCC(=O)O`, for which the Potency result was “inactive”.

For the compound `O=C(O)c1ccc(CO)o1`, the Potency result is “inactive”.

With `CCCCC(CC)COCC1CO1` (stereo not given), the Potency result is “inactive”.

On to `Cc1cc(C)c(N)cc1C`, for which the Potency result is “inactive”.
